Assay [1] has as its target Estrogen receptor (Homo sapiens) (UniProt P03372). Kind of assay: qHTS assay for small molecule antagonists of estrogen receptor alpha signaling (AID 588513; active means well fitted curve in the direction sought with a large enough effect in the signal ratio, with a control signal flat, not every such curve was filed as active; the % refers to the signal ratio; further: on the % scale 0 is the no-effect control and ±100 the full control effect). The essentials: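 ER-alpha-UAS-bla GripTite HEK 293 cells in 2% charcoal/dextran-treated FBS medium; compounds titrated (1:2, duplicate), then stimulated with 0.5 nM 17-beta-estradiol for 18 h at 37C. CCF4 beta-lactamase fluorescence; Hill-fit IC50 and efficacy.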

For assay [2] the target is unchanged. Kind of assay: qHTS assay for small molecule agonists of estrogen receptor alpha signaling (AID 588514).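 Further: 0% = vehicle only and 100% = reference agonist; nearly all actives have a fitted effect of over 70% in size.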 The method in brief: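 Reporter-gene assay. […] controls beta-lactamase in HEK 293 GripTite cells; after 18 hrs with compound, CCF4 substrate is added for 2 hrs and fluorescence is read.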
In general terms: qHTS replaces the single test concentration by a dilution series.

For assay [3], the target named is Peroxisome proliferator-activated receptor delta (Homo sapiens) (UniProt Q03181). Kind of assay: qHTS assay for small molecule agonists of peroxisome proliferator-activated receptor delta signaling (AID 588534).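 Further: 0% = DMSO basal wells and 100% = positive control agonist at 10 µM.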 The method in brief: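 Reporter cells were plated and held 5 hrs at 37 C before compounds were added. After 18 hrs at 37 C, CCF4 dye was loaded for 2 hrs at RT and fluorescence measured.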
Peroxisome proliferator-activated receptor delta (Homo sapiens), sequence (Q03181 whole entry, looked up): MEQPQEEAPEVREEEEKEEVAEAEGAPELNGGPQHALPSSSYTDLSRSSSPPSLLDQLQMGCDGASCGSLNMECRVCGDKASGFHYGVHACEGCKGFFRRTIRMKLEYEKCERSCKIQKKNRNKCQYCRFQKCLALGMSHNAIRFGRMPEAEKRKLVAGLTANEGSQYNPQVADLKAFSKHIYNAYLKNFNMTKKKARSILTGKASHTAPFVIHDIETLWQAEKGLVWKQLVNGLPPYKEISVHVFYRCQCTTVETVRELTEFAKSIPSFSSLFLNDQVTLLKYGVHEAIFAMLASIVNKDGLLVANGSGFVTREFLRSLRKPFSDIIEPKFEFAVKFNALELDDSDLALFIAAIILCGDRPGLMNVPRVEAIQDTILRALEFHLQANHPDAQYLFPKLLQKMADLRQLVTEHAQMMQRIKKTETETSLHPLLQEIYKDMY

Assay [4] has as its target Peroxisome proliferator-activated receptor gamma (Homo sapiens) (UniProt P37231). As to the kind of experiment: qHTS assay for small molecule agonists of peroxisome proliferator-activated receptor gamma signaling (AID 588536; active means well fitted curve in the direction sought with a large enough effect in the signal ratio, with a control signal flat, not every such curve was filed as active; the % refers to the signal ratio;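 further: 0% = DMSO basal wells and 100% = rosiglitazone at 2 µM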). The essentials: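 HEK293 UAS-bla reporter line, 1% charcoal/dextran FBS; titration, 16 h, 37 C; CCF4 loading 2 h RT; fluorescence 460/530 nm. Normalized to rosiglitazone 2 uM = 100%, DMSO = 0%.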

Assay [5] shares this target. As to the kind of experiment: qHTS assay for small molecule antagonists of peroxisome proliferator-activated receptor gamma signaling (AID 588537; active means well fitted inhibition curve with a large enough effect in the signal ratio, with a control signal flat, not every such curve was filed as active; the % refers to the signal ratio;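 further: reporter cells co-stimulated with 50 nM rosiglitazone agonist during compound treatment; % of control where 0% means no effect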). The essentials:
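Inhibitors of agonist-stimulated UAS-bla reporter activity were sought in HEK293 cells; rosiglitazone (50 nM) defined full signal and DMSO baseline. Curves fitted to Hill model gave IC50 and efficacy.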

In assay [6] the target is Thyroid hormone receptor beta (Homo sapiens) (UniProt P10828). Kind of assay: qHTS assay for small molecule agonists of thyroid hormone receptor beta signaling (AID 588545). The essentials:
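In this cell-based screen, titrated compounds act on HEK 293 cells held in medium with 2% charcoal/dextran FBS, NEAA and pyruvate for 18 hrs at 37 C. Responses are expressed relative to T3 (10 nM) as 100% and basal DMSO as 0%.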

The nature of assay [7]: qHTS assay for small molecule antagonists of retinoid X receptor alpha signaling (AID 588546; active means well fitted inhibition curve with a large enough effect in the signal ratio, with a control signal flat, not every such curve was filed as active; the % refers to the signal ratio;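 further: cells stimulated with 9-cis-retinoic acid as agonist; on the % scale 0 is the no-effect control and ±100 the full control effect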). To be noted: HEK293T RXRa-UAS-bla, beta-lactamase ratio, antagonist mode; measured here: W530 green channel, cytotoxicity proxy. The method in brief:
(§1)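 Beta-lactamase reporter inhibition, read as CCF4 fluorescence ratio (ex 405, em 460/530 nm) after 2 h at RT. HEK293T UAS-bla cells, 2500/well, were stimulated with 9-cis-RA at 500 or 100 nM final alongside test compound for 18 h at 37 C.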

In assay [8] the target is Thyroid hormone receptor beta (Homo sapiens) (UniProt P10828). Kind of assay: qHTS assay for small molecule antagonists of thyroid hormone receptor beta signaling (AID 588547; active means well fitted inhibition curve with a large enough effect in the signal ratio, with a control signal flat, not every such curve was filed as active; the % refers to the signal ratio;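 further: cells stimulated with 0.4 nM T3 agonist during compound exposure; series mostly up to about 77 µM; on the % scale 0 is the no-effect control and ±100 the full control effect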). To be noted: TR-UAS-bla HEK293, beta-lactamase ratio, antagonist mode, 18 h. The essentials:
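Inhibition of T3-driven (0.4nM final) beta-lactamase reporter activity was measured over 0.59 nM to 92 uM compound after 18 h at 37 C. The cells were GripTite HEK293 TR-UAS-bla in charcoal/dextran-stripped serum, with CCF4 ratio read-out and IC50 from Hill fits.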

A short description of assay [9]: qHTS assay for small molecule activators of the p53 signaling pathway (AID 651743; active means well fitted activation curve with a large enough effect in the signal ratio, not every such curve was filed as active; the % refers to the signal ratio; further: series mostly up to about 92 µM; % of control where 0% means no effect). To be noted: HCT-116 p53RE-bla, beta-lactamase FRET ratio, 16 h; activation: stronger effect = higher value. The essentials: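 Screen for p53 pathway agonists uses stably transfected p53RE-bla HCT-116 cells, 4,000 per well, treated 16 h at 37 C with compounds in DMSO.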
Assay [10] can be described thus: qHTS assay for environmental chemicals that activate the Aryl hydrocarbon Receptor (AhR) signaling pathway (AID 651777; active means well fitted curve in the direction sought with a large enough effect; an effect the other way counts as inactive or inconclusive; further: % of control where 0% means no effect; nearly all actives have a fitted effect of over 15% in size). To be noted: 1A2-DRE human hepatoma cells, luciferase, 24 h; activation: stronger effect = higher value. The method in brief:
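Stable CYP1A2 promoter/DRE-luciferase human hepatoma line treated 24 hr; One-Glo luminescence, 30 min RT.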

The target in assay [11] is Peroxisome proliferator-activated receptor alpha (Homo sapiens) (UniProt Q07869). As to the kind of experiment: qHTS assay for small molecule agonists of the peroxisome proliferator-activated receptor alpha (PPARalpha) signaling pathway (AID 651778; active means well fitted curve in the direction sought with a large enough effect; an effect the other way counts as inactive or inconclusive; further: % of control where 0% means no effect). To be noted: PathHunter PPARalpha complementation, chemiluminescence, 6 h; max response: stronger effect = higher value. The method in brief:
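Chemiluminescence from complemented enzyme reported PPARalpha activation in cells after 6 hr of compound treatment at 37 C. The detection reagent was incubated for 60 min at room temperature, and compounds were scored as agonists.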

A short description of assay [12]: qHTS assay for small molecule agonists of the antioxidant response element (ARE) signaling pathway measured by Nrf2-dependant transcriptional activity (AID 720636; active means well fitted curve in the direction sought with a large enough effect in the repeat runs; an effect the other way counts as inactive or inconclusive;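 further: HepG2 cells with an ARE-driven luciferase reporter; % of control where 0% means no effect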). The method in brief: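 Reporter gene assay, HepG2 ARE-luc: 16 hr compound, 37 C, 5% CO2; read-out luciferase luminescence.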
The nature of assay [13]: qHTS assay for small molecule agonists of the antioxidant response element (ARE) signaling pathway measured by Nrf2-dependant transcriptional activity - cell viability counter screen (AID 720653; active means well fitted curve in the direction sought with a large enough effect in the repeat runs; an effect the other way counts as inactive or inconclusive; further: on the % scale 0 is the no-effect control and ±100 the full control effect). To be noted: ARE-bla HepG2 viability, CellTiter-Glo ATP luminescence, 16 h; max response: stronger effect = lower value. The essentials:
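Cytotoxicity counter screen: intracellular ATP quantified by CellTiter-Glo luminescence in the same ARE-bla HepG2 plates, after 16 h compound exposure and a 2 h beta-lactamase substrate step.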

A short description of assay [14]: qHTS assay for cell viability of HEK293 cells (AID 743288; active means well fitted curve in the direction sought with a large enough effect; an effect the other way counts as inactive or inconclusive; further: on the % scale 0 is the no-effect control and ±100 the full control effect; nearly all actives have a fitted effect of over 50% in size). To be noted: ATP luminescence (CellTiter-Glo), 18 h; max response: stronger effect = lower value. The method in brief:
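Parental HEK293 cells, 2,000 per well, preincubated at least 5 h at 37 C, then exposed to compounds in DMSO for 18 h at 37 C. Viability by CellTiter-Glo ATP luminescence after 30 min at room temperature.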

Assay [15] in a line: qHTS assay for cell viability of the p53RE-bla HCT-116 cell line (AID 743292; active means well fitted curve in the direction sought with a large enough effect; an effect the other way counts as inactive or inconclusive; further: on the % scale 0 is the no-effect control and ±100 the full control effect; nearly all actives have a fitted effect of over 55% in size). The method in brief:
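Readout: CellTiter-Glo luminescence after 30 min RT. Treatment: compounds in DMSO, 16 h, 37 C. Cells: CellSensor p53RE-bla HCT-116, 4,000/well, preincubated 5 h.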

Assay [16] deals with Nuclear receptor subfamily 1 group I member 2 (Rattus norvegicus) (UniProt Q9R1A7). Kind of assay: qHTS assay for small molecule activators of the rat pregnane X receptor (rPXR) signaling pathway (AID 651751; call rule not given here; further: 0% is about no effect). To be noted: rPXR reporter cells, luciferase (One-Glo), 24 h.
Nuclear receptor subfamily 1 group I member 2 (Rattus norvegicus), sequence (Q9R1A7 whole entry, looked up): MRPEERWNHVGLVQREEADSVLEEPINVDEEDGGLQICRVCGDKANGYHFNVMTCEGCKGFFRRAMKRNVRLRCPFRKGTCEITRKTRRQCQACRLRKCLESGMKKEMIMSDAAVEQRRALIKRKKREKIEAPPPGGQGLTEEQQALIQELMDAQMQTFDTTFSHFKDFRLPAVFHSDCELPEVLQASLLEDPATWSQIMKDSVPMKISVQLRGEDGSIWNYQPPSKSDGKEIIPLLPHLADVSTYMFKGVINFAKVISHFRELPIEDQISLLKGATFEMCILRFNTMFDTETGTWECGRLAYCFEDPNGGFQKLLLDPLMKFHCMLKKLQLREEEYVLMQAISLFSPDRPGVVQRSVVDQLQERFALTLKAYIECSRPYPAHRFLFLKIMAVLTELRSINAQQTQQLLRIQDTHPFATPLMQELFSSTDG
Assay [17] addresses Vitamin D3 receptor (Homo sapiens) (UniProt P11473). As to the kind of experiment: qHTS assay for small molecule antagonists of vitamin D receptor signaling (AID 588541). The essentials: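 Antagonist-mode beta-lactamase reporter assay: HEK293T VDR-UAS-bla cells were exposed to titrated compound alongside 1-alpha,25-dihydroxyvitamin D3 at 3 nM final for 16 h. Values were normalized to the 50 nM agonist control and DMSO basal, with IC50 and efficacy from Hill equation fits.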

The nature of assay [18]: qHTS assay for small molecule agonists of retinoid X receptor alpha signaling (AID 588544).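 On activation: 0% = DMSO basal wells and 100% = reference agonist.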 To be noted: HEK293T RXRa-UAS-bla, beta-lactamase reporter, 18 h; 530 nm emission.
The target of assay [19] is Retinoic acid receptor RXR-alpha (Homo sapiens) (UniProt P19793). The description is as above.
Retinoic acid receptor RXR-alpha (Homo sapiens), sequence (P19793 whole entry, looked up): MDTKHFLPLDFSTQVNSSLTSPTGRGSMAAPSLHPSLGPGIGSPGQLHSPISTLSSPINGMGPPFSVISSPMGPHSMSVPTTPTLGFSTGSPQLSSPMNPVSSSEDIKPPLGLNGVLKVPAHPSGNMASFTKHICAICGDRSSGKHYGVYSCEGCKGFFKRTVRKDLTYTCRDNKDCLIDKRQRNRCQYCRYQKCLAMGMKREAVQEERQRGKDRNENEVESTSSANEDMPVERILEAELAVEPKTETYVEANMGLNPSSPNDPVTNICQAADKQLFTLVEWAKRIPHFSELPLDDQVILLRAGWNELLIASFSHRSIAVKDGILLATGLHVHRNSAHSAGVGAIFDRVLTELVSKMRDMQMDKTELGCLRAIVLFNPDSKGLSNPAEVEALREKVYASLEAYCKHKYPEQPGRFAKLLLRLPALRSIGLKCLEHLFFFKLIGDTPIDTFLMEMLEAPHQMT
Assay [20] shares this target. As to the kind of experiment: qHTS assay for small molecule antagonists of retinoid X receptor alpha signaling (AID 588546).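 Further: cells stimulated with 9-cis-retinoic acid as agonist; on the % scale 0 is the no-effect control and ±100 the full control effect.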 To be noted: HEK293T RXRa-UAS-bla, beta-lactamase ratio, antagonist mode. The method in brief: as §1

The values below come from PubChem BioAssay (NCATS).

Records with an inconclusive call do not appear. The source made the active and inactive calls. Unless noted, the call rests on the fitted dose curve.

Peroxisome proliferator-activated receptor gamma (Homo sapiens), sequence (P37231 whole entry, looked up): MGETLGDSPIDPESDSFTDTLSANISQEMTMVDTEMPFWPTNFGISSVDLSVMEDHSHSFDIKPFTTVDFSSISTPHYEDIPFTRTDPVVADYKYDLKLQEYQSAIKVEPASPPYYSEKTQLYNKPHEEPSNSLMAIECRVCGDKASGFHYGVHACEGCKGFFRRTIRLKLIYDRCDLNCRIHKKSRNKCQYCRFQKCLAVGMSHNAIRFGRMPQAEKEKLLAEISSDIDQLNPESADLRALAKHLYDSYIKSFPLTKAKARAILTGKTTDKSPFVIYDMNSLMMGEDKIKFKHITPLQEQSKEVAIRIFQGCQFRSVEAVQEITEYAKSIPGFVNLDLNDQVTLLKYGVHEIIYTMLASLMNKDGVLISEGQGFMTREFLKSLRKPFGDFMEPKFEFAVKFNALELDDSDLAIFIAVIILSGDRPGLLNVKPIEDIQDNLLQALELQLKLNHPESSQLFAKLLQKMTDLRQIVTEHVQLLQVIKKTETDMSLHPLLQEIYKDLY
Peroxisome proliferator-activated receptor alpha (Homo sapiens), sequence (Q07869 whole entry, looked up): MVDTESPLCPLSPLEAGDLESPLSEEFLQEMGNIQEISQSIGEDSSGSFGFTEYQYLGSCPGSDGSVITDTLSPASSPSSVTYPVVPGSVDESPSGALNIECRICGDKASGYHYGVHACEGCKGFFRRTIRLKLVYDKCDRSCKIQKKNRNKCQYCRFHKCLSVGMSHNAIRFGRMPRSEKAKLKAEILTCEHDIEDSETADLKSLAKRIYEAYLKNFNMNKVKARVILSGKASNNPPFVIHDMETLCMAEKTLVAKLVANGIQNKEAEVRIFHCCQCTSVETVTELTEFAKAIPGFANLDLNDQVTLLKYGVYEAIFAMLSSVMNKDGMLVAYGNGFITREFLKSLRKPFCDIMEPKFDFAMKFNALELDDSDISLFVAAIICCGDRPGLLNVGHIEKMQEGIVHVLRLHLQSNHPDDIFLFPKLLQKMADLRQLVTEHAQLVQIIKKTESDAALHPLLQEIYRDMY
Vitamin D3 receptor (Homo sapiens), sequence (P11473 whole entry, looked up): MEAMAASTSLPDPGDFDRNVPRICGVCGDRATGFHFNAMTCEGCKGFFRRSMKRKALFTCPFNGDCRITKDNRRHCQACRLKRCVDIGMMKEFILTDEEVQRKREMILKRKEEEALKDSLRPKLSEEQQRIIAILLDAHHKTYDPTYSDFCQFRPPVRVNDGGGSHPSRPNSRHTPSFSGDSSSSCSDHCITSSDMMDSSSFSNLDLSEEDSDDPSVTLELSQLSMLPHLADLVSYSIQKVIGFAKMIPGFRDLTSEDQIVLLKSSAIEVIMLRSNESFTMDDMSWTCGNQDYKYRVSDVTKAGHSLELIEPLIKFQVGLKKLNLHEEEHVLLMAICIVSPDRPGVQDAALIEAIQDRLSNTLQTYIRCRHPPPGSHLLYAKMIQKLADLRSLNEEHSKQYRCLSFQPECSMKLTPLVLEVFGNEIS
Estrogen receptor (Homo sapiens), sequence (P03372 whole entry, looked up): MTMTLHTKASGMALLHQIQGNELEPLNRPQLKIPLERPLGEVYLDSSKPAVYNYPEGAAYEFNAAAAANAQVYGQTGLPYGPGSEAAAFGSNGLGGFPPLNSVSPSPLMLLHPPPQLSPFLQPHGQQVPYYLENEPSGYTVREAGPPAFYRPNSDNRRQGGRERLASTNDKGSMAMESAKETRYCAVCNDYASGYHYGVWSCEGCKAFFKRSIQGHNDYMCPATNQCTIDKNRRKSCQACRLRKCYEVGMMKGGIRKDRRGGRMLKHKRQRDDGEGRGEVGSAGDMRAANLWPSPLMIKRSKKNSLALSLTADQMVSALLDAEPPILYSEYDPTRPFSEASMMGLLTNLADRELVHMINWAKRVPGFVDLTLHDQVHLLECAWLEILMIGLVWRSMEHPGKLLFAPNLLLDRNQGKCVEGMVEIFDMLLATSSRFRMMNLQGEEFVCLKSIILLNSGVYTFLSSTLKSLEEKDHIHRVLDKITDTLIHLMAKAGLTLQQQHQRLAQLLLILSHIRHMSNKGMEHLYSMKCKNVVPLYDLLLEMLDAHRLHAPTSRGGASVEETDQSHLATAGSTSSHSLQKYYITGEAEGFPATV
Thyroid hormone receptor beta (Homo sapiens), sequence (P10828 whole entry, looked up): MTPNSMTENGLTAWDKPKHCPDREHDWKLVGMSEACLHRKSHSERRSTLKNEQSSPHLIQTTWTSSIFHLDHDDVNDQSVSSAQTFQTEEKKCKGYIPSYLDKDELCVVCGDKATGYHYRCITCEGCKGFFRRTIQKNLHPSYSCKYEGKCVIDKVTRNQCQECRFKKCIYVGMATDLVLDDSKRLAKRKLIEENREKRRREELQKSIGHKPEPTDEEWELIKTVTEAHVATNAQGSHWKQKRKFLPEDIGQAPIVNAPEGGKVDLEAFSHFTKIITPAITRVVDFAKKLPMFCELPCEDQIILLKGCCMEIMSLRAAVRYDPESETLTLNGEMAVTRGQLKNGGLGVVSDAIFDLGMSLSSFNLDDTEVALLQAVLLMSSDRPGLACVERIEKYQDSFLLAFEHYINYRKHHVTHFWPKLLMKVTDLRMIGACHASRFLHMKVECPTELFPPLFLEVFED

Regarding `COc1cnc(OC)n2nc(NS(=O)(=O)c3c(OCC(F)F)cccc3C(F)(F)F)nc12`, the Potency entry in assay [1], in assay [2], in assay [4], in [5], in [6] and in assay [12] was “inactive” each time. Besides, the Potency result in assay [15] was “inactive”. Besides, the compound was classed as inactive in [3]. The max response was 8.71% in assay [7]; -1.19% (inactive) in assay [11]; -2.64% (inactive) in assay [13]; -8.21% (inactive) in assay [14]; -1.36% (inactive) in [16]. Further, the activity change % (negative = inhibition) in [8] was 9.04% (inactive). Moreover, the activation was 1.45% (inactive) in [9] and 0.743% (inactive) in [10].
For `CCSCc1ccccc1OC(=O)NC`, the Potency result in assay [1], in [4], in assay [5], in assay [17], in [19] and in assay [6] was “inactive” throughout. The Potency result in assay [12] and in assay [15] was “inactive” throughout. Also, the outcome in [3] was inactive. The max response is -16.4% in [18]; -7.11% in assay [7]; -13% (inactive) in assay [20]; -0.372% (inactive) in assay [11]; -3.42% (inactive) in [13]; -9.67% (inactive) in assay [14]. Further, the max response in assay [16] is 0.0425% (inactive). In addition, the activity change % (negative = inhibition) in assay [8] is -8.58% (inactive). The figures for the activation in assay [9] and in assay [10] were 3.49% (inactive) and 0.553% (inactive), respectively.
In the case of `CNC(=O)Oc1cc(C)cc(C(C)C)c1`, the Potency result in assay [1], in assay [2], in assay [4], in assay [5], in assay [17] and in assay [19] was “inactive” in each case. Moreover, the Potency entry in assay [6], in [12] and in assay [15] was “inactive” throughout. The call in assay [3] was inactive. The max response is -15.4% in assay [18]; -5.53% in assay [7]; 4.47% (inactive) in assay [11]; 3.5% (inactive) in [13]; -3.71% (inactive) in assay [16]. Also, the activity change % (negative = inhibition) in assay [8] is 4.48% (inactive). Further, the activation in assay [9] is 6.05% (inactive); in [10], 0.548% (inactive).
As to `CC(C)(C)C(=O)[C@H](Oc1ccc(Cl)cc1)n1cncn1`, the Potency result in [1], in assay [2], in [4], in assay [5], in [17] and in assay [19] was “inactive” each time. Also, the Potency result in [6], in assay [12] and in assay [15] was “inactive” each time. Also, the call in assay [3] was inactive. Also, the max response in assay [18] is 21.3%; in assay [7], 20.1%; in [20] it was -22% (inactive); in assay [11] it was -2.36% (inactive); in assay [13] it was -6.65% (inactive); in assay [14], -16.1% (inactive). Also, the activity change % (negative = inhibition) in [8] is -10.2% (inactive). Besides, the activation in assay [9] is -5.19% (inactive); in assay [10], 3.75% (inactive).
As to `OC(Cn1cncn1)(c1ccc(F)cc1)c1ccccc1F` (stereo not given), the Potency result in [1], in assay [2], in assay [4], in [5], in assay [17] and in assay [19] was “inactive” throughout. Besides, the Potency entry in assay [6], in [12] and in assay [15] was “inactive” in each case. Moreover, in assay [3], the result was inactive. In addition, the max response in assay [18] was -7.56%; in assay [7] it was -19.4%; in assay [20], -2.11% (inactive); in assay [11], -2.15% (inactive); in assay [13] it was -4.37% (inactive); in assay [14], -3.84% (inactive). Moreover, the activity change % (negative = inhibition) in assay [8] is 10.3% (inactive). Moreover, the activation in [9] is 0.874% (inactive).
